This is part of a sample that, as a whole, favours compounds with a hit. Of some 83,000 tested, about 20% had one in any assay.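 96-well plates, one dose, 48 hours. Percent growth reported; active if below 10.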 Active and inactive are the calls of the source.
Key:
Test in all cases: NCI-60 one-dose screen, 48 h (100 = growth as untreated, 0 = no growth, -100 = all killed)
Settings in all cases: 10 µM unless noted
NCI-H226 lung = system: NCI-H226 lung
HOP-62 NSCLC = system: HOP-62 NSCLC
NCI-H460 lung = system: NCI-H460 lung
NCI-H522 lung = system: NCI-H522 lung
A549/ATCC NSCLC = system: A549/ATCC NSCLC
786-0 renal = system: 786-0 renal
COLO 205 colon = system: COLO 205 colon
DU-145 prostate = system: DU-145 prostate
K-562 leukemia = system: K-562 leukemia
MALME-3M melanoma = system: MALME-3M melanoma
MDA-MB-231 breast = system: MDA-MB-231 breast
RXF 393 renal = system: RXF 393 renal
SF-268 CNS = system: SF-268 CNS
SF-295 CNS = system: SF-295 CNS
SF-539 CNS = system: SF-539 CNS
UACC-257 melanoma = system: UACC-257 melanoma
M14 melanoma = system: M14 melanoma
HCT-15 colon = system: HCT-15 colon
NCI-H322M lung = system: NCI-H322M lung

Measured: growth

CC1=NN(c2ccccc2Cl)C(=O)/C1=C\c1cn(S(=O)(=O)c2ccc(C)cc2)c2ccccc12
inactive: NCI-H226 lung 79.9% | HOP-62 NSCLC 62.3% | NCI-H460 lung 119% | NCI-H522 lung 107% | A549/ATCC NSCLC 109% | 786-0 renal 94.9% | COLO 205 colon 142% | DU-145 prostate 114% | K-562 leukemia 138% | MALME-3M melanoma 114% | MDA-MB-231 breast 85.4% | RXF 393 renal 137% | SF-268 CNS 104% | SF-295 CNS 114% | SF-539 CNS 114% | UACC-257 melanoma 115% | M14 melanoma 82.1% | HCT-15 colon 105%

OC(Cc1cccnc1)c1ccccc1 (centres undefined)
inactive: NCI-H226 lung 107% | NCI-H322M lung 95.9% | HOP-62 NSCLC 105% | NCI-H460 lung 98% | NCI-H522 lung 101% | A549/ATCC NSCLC 94.8% | 786-0 renal 108% | COLO 205 colon 114% | K-562 leukemia 101% | MALME-3M melanoma 111% | MDA-MB-231 breast 92.1% | RXF 393 renal 114% | SF-295 CNS 104% | SF-539 CNS 98.6% | UACC-257 melanoma 101% | M14 melanoma 106% | HCT-15 colon 104%

COc1cc(C(=O)/C=C/c2cccnc2Nc2ccccc2)cc(OC)c1OC
inactive: SF-295 CNS 17.3%
active: NCI-H226 lung -96.2% | NCI-H322M lung 7.04% | HOP-62 NSCLC -74.2% | NCI-H460 lung -40.4% | NCI-H522 lung -68.7% | A549/ATCC NSCLC 2.67% | 786-0 renal -83.1% | COLO 205 colon -87.5% | DU-145 prostate -98.9% | MALME-3M melanoma -71.5% | MDA-MB-231 breast -61.1% | RXF 393 renal -97.4% | SF-268 CNS -81.1% | SF-539 CNS -54.8% | UACC-257 melanoma -88.2% | M14 melanoma -70% | HCT-15 colon -33.7%

Cc1cc(C(=O)O)c(C)cc1C(=O)O
inactive: NCI-H226 lung 101% | NCI-H322M lung 76.8% | HOP-62 NSCLC 93.5% | NCI-H460 lung 119% | NCI-H522 lung 96.5% | A549/ATCC NSCLC 103% | 786-0 renal 101% | COLO 205 colon 120% | DU-145 prostate 120% | K-562 leukemia 101% | MALME-3M melanoma 89.5% | MDA-MB-231 breast 114% | RXF 393 renal 116% | SF-268 CNS 115% | SF-539 CNS 113% | UACC-257 melanoma 104% | M14 melanoma 101% | HCT-15 colon 104%

COc1cc(/C=C/C(=O)Nc2ccc3c(c2)/C(=C\c2cccn2C)C(=O)N3)cc(OC)c1OC
active: NCI-H522 lung 5.66%
inactive: NCI-H226 lung 67.3% | NCI-H322M lung 61.2% | HOP-62 NSCLC 45.5% | NCI-H460 lung 55.4% | A549/ATCC NSCLC 37.5% | 786-0 renal 54.8% | COLO 205 colon 53.7% | DU-145 prostate 63% | K-562 leukemia 28.4% | MDA-MB-231 breast 36.5% | SF-268 CNS 69.3% | SF-295 CNS 38.3% | SF-539 CNS 56.7% | UACC-257 melanoma 62% | M14 melanoma 49.5% | HCT-15 colon 32.5%

CCOC(=O)c1cc(-c2cccnc2)nc2c(Cl)cc(Cl)cc12
inactive: NCI-H226 lung 98.9% | NCI-H322M lung 84.1% | HOP-62 NSCLC 92.5% | NCI-H460 lung 106% | NCI-H522 lung 93.6% | A549/ATCC NSCLC 74.9% | 786-0 renal 72.5% | COLO 205 colon 121% | DU-145 prostate 103% | K-562 leukemia 105% | MALME-3M melanoma 124% | MDA-MB-231 breast 103% | SF-268 CNS 73% | SF-295 CNS 90.2% | SF-539 CNS 79.6% | UACC-257 melanoma 120% | M14 melanoma 117% | HCT-15 colon 96.6%

CC1=C(C(=O)Nc2ccccc2)C(c2ccc3c(c2)OCCO3)NC(=O)N1 (centres undefined)
inactive: NCI-H226 lung 102% | NCI-H322M lung 107% | HOP-62 NSCLC 104% | NCI-H460 lung 107% | NCI-H522 lung 104% | A549/ATCC NSCLC 98.8% | 786-0 renal 100% | COLO 205 colon 105% | DU-145 prostate 114% | K-562 leukemia 98.5% | MALME-3M melanoma 96.9% | MDA-MB-231 breast 118% | RXF 393 renal 116% | SF-268 CNS 100% | SF-295 CNS 114% | SF-539 CNS 100% | UACC-257 melanoma 102% | M14 melanoma 103% | HCT-15 colon 106%

CC(C)(C)c1ccc(S(=O)(=O)O)s1
inactive: NCI-H226 lung 107% | NCI-H322M lung 111% | HOP-62 NSCLC 99% | NCI-H460 lung 106% | NCI-H522 lung 89.6% | A549/ATCC NSCLC 99.2% | 786-0 renal 95.6% | DU-145 prostate 108% | K-562 leukemia 77% | MDA-MB-231 breast 93.1% | RXF 393 renal 105% | SF-268 CNS 102% | SF-539 CNS 99.3% | UACC-257 melanoma 117% | M14 melanoma 107%

Fc1ccc([C@@H]2CCNC[C@H]2COc2ccc3c(c2)OCO3)cc1
inactive: NCI-H226 lung 83.2% | NCI-H322M lung 73.2% | HOP-62 NSCLC 79% | NCI-H460 lung 73.5% | NCI-H522 lung 64.6% | A549/ATCC NSCLC 83% | 786-0 renal 68.2% | DU-145 prostate 92.1% | K-562 leukemia 51.7% | MALME-3M melanoma 78.4% | MDA-MB-231 breast 11.5% | RXF 393 renal 71.7% | SF-268 CNS 92.3% | SF-295 CNS 74.2% | SF-539 CNS 89.5% | UACC-257 melanoma 76.8% | M14 melanoma 49.7% | HCT-15 colon 85.8%
active: COLO 205 colon -77.5%
